# Experimental data as given in the supplement of paper PMC3334620.
# Whole data set: some 33,000 sequences, median “E-score (-0.5 to 0.5)” near -0.016, cut for the highest 2% near 0.31. The list comes from a sample in which the highest values are over-represented; it also holds similar and randomly drawn sequences.
# Molecular target: Cst6 (UniProt P40535)
# Assay: PBM E-score (8-mer binding enrichment) (E-score (-0.5 to 0.5)); higher = stronger / more preferred TF binding
# Settings: protein concentration: 200 nM; construct: GST-DNA-binding domain
# How it was run: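 PURExpress in vitro transcription/translation supplied GST-tagged yeast transcription factors, either full-length or DNA-binding domain. Applied at about 100-200 nM to universal all-10-mer Agilent arrays double-stranded by primer extension, the bound protein was detected with fluorescent anti-GST. E-scores, modified Wilcoxon-Mann-Whitney statistics, were given by the Universal PBM Analysis Suite to ungapped eight-base words pooled with their reverse complements after masliner normalisation.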
# UniProt P40535, sequence (P40535 whole entry): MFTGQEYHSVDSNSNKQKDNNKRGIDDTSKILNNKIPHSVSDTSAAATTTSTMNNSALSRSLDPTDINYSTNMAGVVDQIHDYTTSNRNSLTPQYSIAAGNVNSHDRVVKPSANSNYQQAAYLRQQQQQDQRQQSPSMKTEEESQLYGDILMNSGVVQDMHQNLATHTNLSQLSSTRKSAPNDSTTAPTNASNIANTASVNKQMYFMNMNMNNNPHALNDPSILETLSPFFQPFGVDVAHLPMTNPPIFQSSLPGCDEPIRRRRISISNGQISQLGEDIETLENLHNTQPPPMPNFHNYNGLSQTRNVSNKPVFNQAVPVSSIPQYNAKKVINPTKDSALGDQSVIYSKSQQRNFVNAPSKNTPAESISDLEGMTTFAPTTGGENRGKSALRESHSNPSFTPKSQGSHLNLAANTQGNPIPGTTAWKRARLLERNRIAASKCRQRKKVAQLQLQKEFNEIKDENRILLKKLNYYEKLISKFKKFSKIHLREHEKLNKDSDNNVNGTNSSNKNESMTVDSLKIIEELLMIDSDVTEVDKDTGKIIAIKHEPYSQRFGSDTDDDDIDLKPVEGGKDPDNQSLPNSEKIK
row,Sequence,PBM E-score
1,AGCGTCCT,-0.276
2,CACGGCGA,0.21
3,AAGCGATG,-0.134
4,CGGGCCGA,-0.167
5,TATTTCAA,0.318
6,CTTACATA,0.25
7,ATTAACGC,0.0112
8,ATGCCGCG,0.233
9,ACCGTCAA,0.159
10,AATCACCC,-0.00614
11,ATTTCGAG,0.0911
12,ATAAATTA,0.373
13,GAATGTCA,0.206
14,ATCCATGG,-0.138
15,CTATATTC,0.0369
16,CGACCTAA,0.11
17,ATGTCGCA,-0.0497
18,TAGTGATA,0.088
19,GGCGTACC,-0.19
20,ACCTCCGT,-0.0629
21,TGCTGACA,0.0293
22,CTCATGCA,0.00428
23,GGTAATTA,0.215
24,ACCTTGTA,0.0757
25,TGGGGAAA,0.0662

row,Sequence,PBM E-score
1,ACATCATG,0.409
2,CCGCGTCG,0.0654
3,CGCTGCGA,0.0077
4,ATAACGTC,0.38
5,TACGTCTA,0.188
6,GCGGCGTA,0.23
7,ATTCGATC,0.153
8,GGATGCAA,-0.129
9,CACCGTCA,0.314
10,GTCACCAC,0.373
11,CCGATTTC,-0.121
12,AGAAAAGG,0.0591
13,GCATATAA,0.166
14,CATAATAA,0.267
15,ACGAGTAA,0.141
16,AAATATGA,0.239
17,ATCATATA,0.299
18,CGATTACG,0.349
19,GAATGATA,0.278
20,CTCCGTAA,-0.0462
21,CACAGTGG,-0.124
22,CTGTCATA,0.186
23,GAGACATA,-0.00422
24,AGCCAAAG,-0.114
25,CGAATGAA,0.0688

row,Sequence,PBM E-score
1,GATTAAAA,0.242
2,CCGATGAG,-0.087
3,TACGTAGA,0.224
4,GGAGATTA,0.13
5,AAGCGTCG,-0.151
6,CATCATGG,0.249
7,CTGAAACA,-0.0169
8,AGATGTCA,0.298
9,ACGCCGCA,0.336
10,AGTAATTC,0.189
11,GCCCAGGC,-0.318
12,TGCGTAAA,0.218
13,TCTCGTAA,0.305
14,ATTGGCGC,0.0493
15,CAGACTTA,-0.094
16,TATCGTGA,0.0604
17,AACGGCAA,0.251
18,CCTTACCA,-0.119
19,GTGACGCA,0.471
20,CCATGACG,0.457
21,ACGTAAAT,0.385
22,AGCCGCAA,-0.127
23,CCGTAAAG,0.00566
24,CTTATGTC,0.105
25,TAACGTAA,0.452

row,Sequence,PBM E-score
1,CATCATAC,0.374
2,AGCGGTCC,-0.134
3,ACGCCGTC,0.389
4,CAGGTGAC,0.258
5,ATGACGAA,0.472
6,AATTTTTA,0.228
7,CTTCGATA,0.178
8,GATATATA,0.304
9,CATAGACC,-0.13
10,GAAATGAA,0.237
11,ACCGTAAC,-0.0255
12,CGGCGCGA,0.35
13,AGCTGACC,-0.126
14,ATGATATG,0.269
15,CTGATGCA,0.0731
16,ATGAGGTG,0.174
17,AACGTATA,0.215
18,AGACGCAA,0.0971
19,AATGTAAT,0.347
20,AACGCCGA,0.23
21,ATCATCTA,0.151
22,TATGACGA,0.424
23,ATAGTGAA,-0.00864
24,CAACTGAC,0.0886
25,GATAACCA,-0.0596

row,Sequence,PBM E-score
1,AGGGCAAT,-0.0329
2,TCGCGGCA,-0.0207
3,CAATGAAG,0.0658
4,TCCTAGCA,-0.162
5,ACAGTGAA,0.146
6,CTGCGTTA,-0.204
7,CGTCACTC,0.445
8,AATATATT,0.355
9,GACGGGTA,-0.0938
10,ATGTCAGC,0.225
11,ATTTGACA,0.173
12,ATATTTAA,0.355
13,ATGTCAGA,0.221
14,ACGTCAAC,0.484
15,TACGTTAA,0.189
16,ATGTGGGG,-0.237
17,TGCCAAAA,0.0693
18,GAAGTGGA,-0.16
19,ATACCATC,0.00666
20,CAGGACAA,0.0953
21,ATCTATCA,0.128
22,CCTCATCA,0.161
23,ATTTTTAC,0.201
24,ACGACGGA,0.0762
25,TTAATTAA,0.0995

row,Sequence,PBM E-score
1,TTACGCAA,0.438
2,TCAGGAAA,0.053
3,CATAATTA,0.304
4,ATAATCAA,0.16
5,ATCTCATG,-0.00941
6,AATGTAAA,0.258
7,GCGCTCAA,-0.165
8,AGGGCTTG,-0.0617
9,AGACCGTC,-0.127
10,GTTGATGA,0.309
11,CATCATGC,0.362
12,GGCGTCCC,-0.225
13,ATAATTAG,0.223
14,TGACCTCA,0.45
15,ACGGCACA,0.327
16,CAACACGG,0.0445
17,CACGCTGC,-0.246
18,CTAGGATA,-0.125
19,ACGCTCAT,0.114
20,GCCAACGC,-0.0319
21,TAAATAAA,0.289
22,ATATATTG,0.109
23,GGTAATGA,0.213
24,AAGTCTGC,-0.226
25,ATATGATG,0.333

row,Sequence,PBM E-score
1,CAATGACC,0.148
2,AATCAGCT,0.186
3,ACCTGCGA,-0.26
4,ACAGATCC,0.0419
5,AAAAGGTA,-0.0898
6,CGTCAGAA,0.286
7,CAACATCA,0.305
8,CCTGGGAA,-0.136
9,GTCACCAA,0.315
10,ATTACACA,0.318
11,AATACGGC,0.324
12,GGTATGAC,0.191
13,CCCAATCG,-0.0318
14,ATCTCGTG,-0.0972
15,GCGATTAC,0.184
16,AGACGTAA,0.371
17,TGACGGAA,0.432
18,AGCCGCGC,0.18
19,ATTTCCAG,0.0306
20,CAAAATTA,0.233
21,AGCGTCAT,0.423
22,GTAGTGAA,0.0467
